Where “and” joins values, the source holds several entries; their conditions need not be identical. Equal entries are not always repeated. Values without a mark were called inactive. Records with an inconclusive call do not appear. A structure can be active in one record and inactive in another. Calls of active or inactive are those of the source. Unless noted, calls follow the shape of the dose curve; as a rule, active = well fitted curve in the direction sought with a large enough effect; inconclusive = small, poorly fitted or top-dose-only effect, or another doubt; inactive = no such curve, though single readings can be large; an effect the other way counts as inactive or inconclusive.

This is an account of results in PubChem BioAssay (NCATS).

The nature of test [1]: Drug repurposing screens with cells derived from glioblastoma tumor samples (AID 1345199). Also: nearly all actives have a fitted effect of over 40% in size. Also: potency is read from the fitted curve at half-maximal effect. As to activity, negative = cell killing: % is scaled to controls: 0 for no effect and ±100 for the full control effect. The conditions noted are these: GBM patient neurospheres viability, ATP luminescence, 48 h. Summed up: (§1)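 Four patient lines of CD133+ GBM neurospheres were screened at several concentrations; hits were retested in those lines plus three slower-growing GBM lines, using 48-hour treatment and ATP-based viability.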

A further test has as its system astro (control astrocytes). The test is described as above. To be noted: viability, ATP luminescence, 48 h; series mostly up to 45.9 µM. The method in brief: as §1
For test [2], the target named is Nuclear receptor subfamily 1 group I member 2 (Rattus norvegicus) (UniProt Q9R1A7). Briefly: qHTS assay for small molecule activators of the rat pregnane X receptor (rPXR) signaling pathway (AID 651751; call rule not given here; also: 0% is about no effect). The conditions noted are these: rPXR reporter cells, luciferase (One-Glo), 24 h. Background: In qHTS, concentration-response curves come from the screen itself.
Test [3] is described as follows: qHTS assay for small molecule activators of the human pregnane X receptor (PXR) signaling pathway (AID 720659; call rule not given here; also: 0% is about no effect). To be noted: DPX-2 HepG2 CYP3A4-luciferase, 24 h; series mostly up to 92.3 µM.
Test [4] in a line: qHTS assay to identify inhibitors of the type 1 interferon - major histocompatibility complex class I in skeletal muscle: Counter screen cell viability and HiBit confirmation (AID 1347412). Also: potency is read from the fitted curve at half-maximal effect; nearly all actives have a fitted effect of over 60% in size. The conditions noted are these: iHSKM muscle cells + IFN-b, HiBiT or CellTiter-Glo, 24 h; Potency: HiBiT; Viability, at 45.9 µM (top of the series). Summed up:
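Myoblasts (C25cl48, HLA-B HiBiT) seeded in medium without dexamethasone, IFN-b 4 ng/ml added except unstimulated columns; 1 hr later compounds pinned (12-pt 1:3, top 46 uM final). Incubated 24 hrs, lysed 10 min, luminescence measured.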

[5] abbreviates: at 45.9 µM (top of the series), tumour line B.
Setting [6] is: at 45.9 µM (top of the series), tumour line D.
[7] abbreviates: at 46.1 µM (top of the series), tumour line C.
[8] abbreviates: at 20 µM (top of the series), tumour line C.
Setting [9] is: at 21.2 µM (top of the series), tumour line B.

Sequence of Nuclear receptor subfamily 1 group I member 2 (Rattus norvegicus) (Q9R1A7 whole entry, looked up): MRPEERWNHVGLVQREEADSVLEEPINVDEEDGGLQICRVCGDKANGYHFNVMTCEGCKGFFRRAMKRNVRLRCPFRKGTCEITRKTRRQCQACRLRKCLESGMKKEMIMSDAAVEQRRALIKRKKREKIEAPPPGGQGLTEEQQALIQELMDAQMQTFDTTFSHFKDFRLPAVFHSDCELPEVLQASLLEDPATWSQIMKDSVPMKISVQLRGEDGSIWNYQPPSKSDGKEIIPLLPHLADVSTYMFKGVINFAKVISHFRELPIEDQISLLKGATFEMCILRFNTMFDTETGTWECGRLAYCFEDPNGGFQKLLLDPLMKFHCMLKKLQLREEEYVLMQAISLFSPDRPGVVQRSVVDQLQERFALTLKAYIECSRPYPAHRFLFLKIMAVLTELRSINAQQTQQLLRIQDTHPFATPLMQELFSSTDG

For `Cc1nc(-c2ccc(Cl)cc2)oc1COC(C)(C)C(=O)O`, the figures for the activity, negative = cell killing in test [1] (setting [5]), in test [1] (setting [6]) and in test [1] (setting [7]) were -18.8%, -2.81% and -9.1%, respectively. The Potency entry in the test on astro was “inactive”.

In the case of `CC1(C)OC[C@@H]2O[C@@]3(C(=O)O)OC(C)(C)O[C@H]3[C@@H]2O1`, the activity, negative = cell killing was 2.23% in test [1] (setting [5]), 2.89% in test [1] (setting [6]) and -11.9% in test [1] (setting [7]). The Potency result with astro was “inactive”. Besides, the max response in test [2] is 0.338%. Moreover, in test [3], the result was inactive.

Consider `CN(C)C(=O)Nc1ccc(Cl)c(Cl)c1`, for which the values for the activity, negative = cell killing in test [1] (setting [5]), in test [1] (setting [6]) and in test [1] (setting [7]) were -10.4%, -7.69% and -10.1%, respectively. In addition, the Potency entry in the test with astro was “inactive”. The max response in test [2] was 5.92%. Further, the call in test [3] was inactive.

Regarding `CC(=C(CCOC(=O)C(C)C)SSC(CCOC(=O)C(C)C)=C(C)N(C=O)Cc1cnc(C)nc1N)N(C=O)Cc1cnc(C)nc1N`, the activity, negative = cell killing in test [1] (setting [5]) is 1.68%; in test [1] (setting [6]), 3.5%; in test [1] (setting [7]), -16.1%. Besides, in the test with astro, the Potency entry is “inactive”.

Consider `NC(=S)N/N=C/c1cccnc1`, for which the activity, negative = cell killing was -6.47% in test [1] (setting [5]), 0.861% in test [1] (setting [6]) and -3.6% in test [1] (setting [7]). The Potency result in the test on astro was “inactive”.

As for `C/C=C/c1ccc(O)c(OC)c1`, the activity, negative = cell killing in test [1] (setting [5]) is -4.55%; in test [1] (setting [6]) it was -0.156%; in test [1] (setting [7]), -3.58%. For the same compound, the Potency entry in the test on astro is “inactive”. Besides, in test [2], the max response was 1.38% and 1.79%. For the same compound, the outcome in test [3] was inactive.

With `NC(N)=NCc1cccc(I)c1`, the activity, negative = cell killing in test [1] (setting [5]) was -24.3% and -14.8%. In addition, the Potency in test [1] (tumour line A) was 12.6 µM (active). The Potency entry in the test on astro is “inactive”.

Consider `O=S(=O)(O)c1ccc(O)cc1`, for which the activity, negative = cell killing in test [1] (setting [5]) was -17.6%; in test [1] (setting [6]) it was -11%; in test [1] (setting [7]), -1.85%. The Potency result in the test on astro was “inactive”.

As to `CCCCC(CC)CN1CN(CC(CC)CCCC)CC(C)(N)C1` (centres undefined), the activity, negative = cell killing is -6.58% in test [1] (setting [8]); -11% in test [1] (setting [9]); -24% in test [1] (at 21.2 µM (top of the series), tumour line D). Moreover, the Potency result in the test with astro was “inactive”.

On to `CO[C@]12C[C@@H](COC(=O)c3cncc(Br)c3)CN(C)[C@@H]1Cc1cn(C)c3cccc2c13`, for which the activity, negative = cell killing in test [1] (setting [5]) was -27.1%; in test [1] (setting [6]), -16.6%; in test [1] (setting [7]), -7.09%. For the same compound, in the test with astro, the Potency entry is “inactive”.

As to `CCCCC(CC)COC(=O)c1ccc(N(C)C)cc1` (centres undefined), the activity, negative = cell killing in test [1] (setting [5]) was -7.11%; in test [1] (setting [6]) it was -11.8%; in test [1] (setting [7]), -2.69%. In test [2], the max response is 5.66% and 6.49%.

Take `O=C(Nc1ccccc1)OCC(CN1CCCCC1)OC(=O)Nc1ccccc1` (centres undefined): in test [1] (setting [8]), the activity, negative = cell killing was -1.96%. The Potency in test [1] (tumour line A) was 11.2 µM (active); in test [1] (tumour line D), 10 µM (active). Besides, the Potency result with astro is “inactive”.

`C[C@H]1[C@H]2CC[C@H]3[C@@H]4CC=C5C[C@@H](N(C)C)CC[C@]5(C)[C@H]4CC[C@]23CN1C`: the figures for the activity, negative = cell killing in test [1] (setting [5]) and in test [1] (setting [7]) were 0.435% and -23.5%, respectively. For the same compound, the Potency result in the test with astro was “inactive”.

Regarding `CCC(C(=O)OCCOCCN(CC)CC)c1ccccc1` (centres undefined), the activity, negative = cell killing in test [1] (setting [7]) is -29.9%. In addition, in test [1] (tumour line A), the Potency was 14.1 µM (active). For the same compound, the Potency result with astro is “inactive”.

As to `C=C1c2cccc(O)c2C(O)=C2C(=O)[C@]3(O)C(O)=C(C(N)=O)C(=O)[C@@H](N(C)C)[C@@H]3[C@@H](O)[C@H]12`, the activity, negative = cell killing in test [1] (setting [8]) was -24.5%; in test [1] (setting [9]) it was -7.73%. The Potency entry with astro was “inactive”.

`O[C@@H](c1cc(C(F)(F)F)nc2c(C(F)(F)F)cccc12)[C@H]1CCCCN1`: the Potency in the test on astro is 22.4 µM (active).

For `O=C(NCCc1c[nH]c2ccccc12)c1cccnc1`, the activity, negative = cell killing in test [1] (setting [5]) is -17.4%. Further, the Potency entry in the test with astro is “inactive”.

As to `O=C(CCN1CCN2CCCC2C1)N1c2ccccc2Sc2ccc(Cl)cc21` (centres undefined), the Potency entry with astro was “inactive”.

As for `CCc1cc(Cl)c(OC)c(C(=O)NC[C@@H]2CCCN2CC)c1O`, the Potency entry with astro was “inactive”.

For the compound `C[N+]1(CC2COC(c3ccccc3)(C3CCCCC3)O2)CCCCC1` (centres undefined), in the test with astro, the Potency entry was “inactive”.

On to `CCCCCCCCCCCCOCCOCCOCCOCCOCCOCCOCCOCCOCCO`, for which the Potency with astro is 3.16 µM (active).

For `CC1(COc2ccc(CC3SC(=O)NC3=O)cc2)CCCCC1` (centres undefined), the max response in test [2] is 13.5%.

Consider `C[C@]12CCC(=O)C=C1C=C[C@@H]1[C@@H]2CC[C@@]2(C)[C@H]1CC[C@@]21CCC(=O)O1`, for which, in test [1] (setting [5]), the activity, negative = cell killing was -20%. Further, the Potency result in the test on astro is “inactive”.

As to `CCCCCCCCNC(C)C(O)c1ccc(SC(C)C)cc1` (centres undefined), the Potency in the test on astro was 22.4 µM (active).

Turning to `C#C[C@]1(O)CC[C@H]2[C@@H]3[C@H](C)CC4=C(CCC(=O)C4)[C@H]3CC[C@@]21C`, the activity, negative = cell killing in test [1] (setting [5]) was -14.2%. Further, in test [1] (tumour line A), the Potency was 31.6 µM (active). Moreover, the Potency entry in the test on astro was “inactive”.

`C[C@@]12C(=O)OC(=O)[C@]1(C)C1CCC2O1`: in the test with astro, the Potency is 0.631 µM (active).

`CCC(CC)(CC(=O)Nc1cccc(/C=C/c2nc(C3CCC3)cs2)c1)C(=O)O`: in the test on astro, the Potency is 15.8 µM (active).

`CC(C)(C)CC(C)(C)c1ccc(O)c(-n2nc3ccccc3n2)c1`: the Potency entry with astro is “inactive”. Besides, the max response in test [2] is 0.874%.

With `O=C(Nc1ncc([N+](=O)[O-])s1)c1cccs1`, in the test on astro, the Potency was 15.8 µM (active).

Turning to `CO[C@H]1C=CO[C@@]2(C)Oc3c(C)c(O)c4c(O)c(c(/C=N/N5CCN(C)CC5)c(O)c4c3C2=O)NC(=O)/C(C)=C\C=C[C@H](C)[C@H](O)[C@@H](C)[C@@H](O)[C@@H](C)[C@H](OC(C)=O)[C@@H]1C`, in the test on astro, the Potency is 31.6 µM (active).

On to `O=C(Nc1ccc([N+](=O)[O-])cc1)Nc1ccc([N+](=O)[O-])cc1`, for which the activity, negative = cell killing in test [1] (setting [6]) was -14.3%; in test [1] (setting [7]), -15.7%. In the test on astro, the Potency result was “inactive”.

On to `Oc1ccc(Cl)cc1Cc1cc(Cl)ccc1O`, for which the Potency in the test with astro was 11.2 µM (active). For the same compound, the max response in test [2] was -15% and -0.451%. The compound was called inactive in test [3].

Consider `CCN1/C(=C/C=C/c2sc3ccccc3[n+]2CC)Sc2ccccc21`, for which, in the test on astro, the Potency was 11.2 µM (active).

In the case of `Oc1c(Cl)cc(Cl)c(Cl)c1Cc1c(O)c(Cl)cc(Cl)c1Cl`, in the test with astro, the Potency is 4.47 µM (active). In test [3], the compound was classed as inactive.

As for `CCCCCCCCCCC[C@@H](C[C@@H]1OC(=O)[C@H]1CCCCCC)OC(=O)[C@H](CC(C)C)NC=O`, in test [1] (setting [6]), the activity, negative = cell killing was -23%. The Potency in test [1] (tumour line A) was 10 µM (active); in the test on astro, 22.4 µM (active).

As to `CCCCc1cc2ccccc2c(OCCN(C)C)n1`, the activity, negative = cell killing in test [1] (setting [8]) was -4.36%; in test [1] (setting [9]) it was -17.4%. In the test with astro, the Potency result was “inactive”.

As to `O=C(N/N=C/c1ccc([N+](=O)[O-])o1)c1ccc(O)cc1`, the Potency entry in the test with astro is “inactive”.

For `CCCN(CCc1cccs1)[C@H]1CCc2c(O)cccc2C1`, in the test on astro, the Potency entry was “inactive”.

For the compound `CN1CCN(c2c(F)cc3c(=O)c(C(=O)O)cn4c3c2SCC4)CC1`, the values for the activity, negative = cell killing in test [1] (setting [5]) and in test [1] (setting [7]) were -10.6% and -19.6%, respectively. Further, the Potency result with astro was “inactive”.

Take `CC(=O)OCC(=O)[C@H]1CC[C@H]2[C@@H]3CCC4=CC(=O)CC[C@]4(C)[C@H]3CC[C@]12C`: in test [1] (setting [7]), the activity, negative = cell killing is -12.5%. In addition, the Potency in test [1] (tumour line A) was 8.91 µM (active). The Potency result with astro is “inactive”.

Regarding `CN1CCN(C2=Nc3cc(F)ccc3Cc3ccccc32)CC1`, the Potency entry in the test on astro was “inactive”.

In the case of `CCCCCCCCCCCCCC[N+](C)(C)Cc1ccccc1`, in the test on astro, the Potency is 12.6 µM (active).

Regarding `CN1CCN(CCC(=O)N2c3ccccc3Sc3ccc(C(F)(F)F)cc32)CC1`, the Potency result in the test with astro was “inactive”.

Take `COc1cc(C(=O)N2CCCCCCC2)cc(OC)c1OC`: the values for the activity, negative = cell killing in test [1] (setting [5]) and in test [1] (setting [6]) were -16.1% and -20.1%, respectively. In addition, the Potency entry in the test with astro was “inactive”.

Turning to `NC(N)=NN=C(/C=C/c1ccc([N+](=O)[O-])o1)/C=C/c1ccc([N+](=O)[O-])o1`, the Potency in the test on astro is 22.4 µM (active).

As to `C[C@H]1O[C@@H](O[C@H]2CC[C@@]3(C)[C@H](CC[C@@H]4[C@@H]3C[C@@H](O)[C@]3(C)[C@@H](C5=CC(=O)OC5)CC[C@]43O)C2)C[C@H](O)[C@@H]1O[C@H]1C[C@H](O)[C@H](O[C@H]2C[C@H](O)[C@H](O[C@@H]3O[C@H](CO)[C@@H](O)[C@H](O)[C@H]3O)[C@@H](C)O2)[C@@H](C)O1`, the Potency was 0.316 µM (active) with astro and 0.198 µM (active) in test [4].
